What was measured:
Test in all cases: PBM binding z-score (relative to random genomic background probes); higher = stronger binding; sequences stand for … in GC…GCGATTGACAGCGTAGAATGAAGG
[1] = tested on: FXR:RXRa (NR concentration 270 nM, RXRa partner concentration 90 nM)
Method in brief: (§1)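 Each nuclear receptor dimer, without ligand, was incubated for 1 h on custom Agilent 4×180K protein-binding microarrays. Binding was detected with antibodies against each partner (one per run), and scanned fluorescence was regression-normalized. The binding z-scores are referenced to random human genomic background probes.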

[2] = tested on: LXRa:RXRa (NR concentration 270 nM, RXRa partner concentration 90 nM)
Method in brief: as §1

[3] = tested on: LXRa homodimer (NR concentration 270 nM)
Method in brief: as §1

[4] = tested on: LXRb:RXRa (NR concentration 270 nM, RXRa partner concentration 90 nM)
Method in brief: as §1

[5] = tested on: LXRb homodimer (NR concentration 270 nM)
Method in brief: as §1

[6] = tested on: PPARa:RXRa (NR concentration 270 nM, RXRa partner concentration 90 nM)
Method in brief: as §1

[7] = tested on: PPARg:RXRa (NR concentration 180 nM, RXRa partner concentration 90 nM)
Method in brief: as §1

[8] = tested on: PPARg:RXRa 270nM:90nM, anti-RXR (NR concentration 270 nM, RXRa partner concentration 90 nM)
Method in brief: as §1

[9] = tested on: PPARg:RXRa 30nM:10nM, anti-RXR (NR concentration 30 nM, RXRa partner concentration 10 nM)
Method in brief: as §1

[10] = tested on: PPARg:RXRa 90nM:30nM, anti-RXR (NR concentration 90 nM, RXRa partner concentration 30 nM)
Method in brief: as §1

[11] = tested on: PPARg:RXRa DBDmut IVT, anti-RXR (DBD mutation: RXRa K156A/R161A, NR concentration 270 nM, RXRa partner concentration 90 nM)
Method in brief: as §1

[12] = tested on: PPARg:RXRa IVT, anti-PPARg (NR concentration 270 nM, RXRa partner concentration 90 nM)
Method in brief: as §1

[13] = tested on: PPARg DBDmut:RXRa IVT, anti-PPARg (DBD mutation: PPARg1 K132A/R137A, NR concentration 270 nM, RXRa partner concentration 90 nM)
Method in brief: as §1

[14] = tested on: PPARg DBDmut IVT, anti-PPARg (DBD mutation: PPARg1 K132A/R137A, NR concentration 270 nM)
Method in brief: as §1

[15] = tested on: PPARg homodimer (NR concentration 180 nM)
Method in brief: as §1

[16] = tested on: PXR:RXRa (NR concentration 270 nM, RXRa partner concentration 90 nM)
Method in brief: as §1

[17] = tested on: PXR homodimer (NR concentration 270 nM)
Method in brief: as §1

[18] = tested on: RARa:RXR (NR concentration 270 nM, RXRa partner concentration 90 nM)
Method in brief: as §1

[19] = tested on: RARa homodimer (NR concentration 270 nM)
Method in brief: as §1

Sequence	PBM binding z-score [1]	PBM binding z-score [2]	PBM binding z-score [3]	PBM binding z-score [4]	PBM binding z-score [5]	PBM binding z-score [6]	PBM binding z-score [7]	PBM binding z-score [8]	PBM binding z-score [9]	PBM binding z-score [10]	PBM binding z-score [11]	PBM binding z-score [12]	PBM binding z-score [13]	PBM binding z-score [14]	PBM binding z-score [15]	PBM binding z-score [16]	PBM binding z-score [17]	PBM binding z-score [18]	PBM binding z-score [19]
ACTAGCAGGCCAAGAGTCACTCAAGATTAGTCCG	0.0217	-0.0111	-0.373	-0.29	-0.882	1.46	2.56	4.08	2.06	3.48	0.813	0.847	-0.175	-0.385	0.631	-0.105	-0.185	0.354	-0.112
CGTCAAAGCTCAACTAAGGTAACGTAAAGCACGC	0.16	-0.241	-0.0906	-0.093	-0.32	-0.0617	0.335	-0.241	-0.2	-0.494	0.431	-0.398	-1.05	-0.108	0.191	-0.124	-0.0533	0.83	-0.0738
CCTGCTAGGTCTATGGTCAGCTAAAGCAGCTCGC	-0.302	-0.394	-0.393	-0.493	-0.41	-0.509	-0.485	0.268	-1.04	-0.432	-0.291	-0.225	-0.749	-1.11	-0.133	-0.569	-0.846	-0.37	-0.766
CCTTACCGGTCAAGGTTATAGCACGGGTGGTACG	1.7	1.88	0.946	1.05	0.381	1.83	0.758	0.908	-0.303	0.282	-0.499	0.825	-0.737	-0.375	1.58	1.16	0.299	1.3	0.889
CGTCCAAGGTCAACAGGTCAGTGAAAGCGACGTG	7.08	5.58	1.56	4.45	0.945	5.84	5.65	6.07	2.82	4.88	3.88	4.5	0.0184	0.0079	5.41	4.98	1.28	5.92	1.34
TAGCCTAGGCCATGGGCCAGTATACCACGCGAAC	-0.747	-0.914	-0.864	-1.07	-1.23	-0.56	0.326	-0.0896	-0.9	-0.67	-0.977	-0.175	-0.116	-1.11	-1.27	-0.806	-1.11	-0.86	-1.48
CGAACTAAGTCATTGACAGGACAGTGAATAGTAA	-0.324	-0.239	-0.0692	-0.347	-0.466	-0.0981	0.241	0.0844	-0.211	-0.239	0.976	0.473	-0.569	0.367	-0.739	-0.093	-0.313	0.0796	0.472
ATCTCTAGGTAAAGTTCATTGAAAGATCGATAGA	2.67	3.78	4.69	2.63	1.81	3.5	4.69	5.51	3.5	5.54	2.31	2.83	2.23	2	2.58	4.46	5.32	2.76	2.29
CCTCGGAGGACACCAGGAGGTCAGAGCTGCCAGA	1.2	1.69	0.739	1.12	-0.792	2.14	0.153	0.169	-0.691	-0.278	-0.249	0.459	-1.54	-1.67	1.78	2.17	-0.014	2.56	0.922
AGTCCAAGTTCACTAGGTAACGTAAGATTCAGCT	1.35	1.68	0.49	0.985	0.056	2.69	2.6	2.95	0.796	1.91	2.21	3.58	1.01	0.63	0.72	2.45	2.13	1.17	0.555
CGTCCAAGGTCAGCAGGTCACTGAAAGCGACGTG	6.56	4.66	0.808	3.7	0.0267	5.5	5.54	5.5	1.58	4.01	3.75	4.56	0.394	-1.07	5.36	4.71	0.781	6.22	2.7
CAGCCTAGGTGAGGGCCAGTATAGGAGGAACGTT	-0.516	-0.622	-0.626	-0.617	-1.21	-0.243	0.16	-0.421	-0.568	-0.607	0.681	0.776	-0.889	-1.52	-0.00134	-0.652	-0.633	-0.402	-0.758
AATACAGGATCACTAGGCCAGAGTAGGTACGAAT	-0.102	-0.204	-0.28	-0.407	-0.237	0.128	1.19	0.718	0.264	0.869	0.409	1.29	1.21	0.197	0.314	-0.236	0.366	-0.456	0.395
TTACCAAGGTGAAAGGTCGTTGAAGCACGCCTTG	4.16	3.41	0.16	2.97	-0.616	5.82	9.24	8.52	7.08	9.79	2.63	5.39	0.668	-0.186	1.84	4.44	0.41	6.52	-0.363
CAAGCTAGGTCAAGAGGTCAAAGTCCGCTTCCCG	7.28	6.35	6.45	5.81	1.58	6.2	6.82	6.77	4.04	6.31	4.26	5.5	0.198	-0.534	7.12	6.25	3.16	7.58	3.04
CAAACTAGGTCACAGAGGTCAACGTCCGTGCGTA	7.51	6.49	6.37	5.93	1.62	6.75	10.3	8.36	6.69	8.46	8.84	9.29	4.63	5.15	4.43	6.82	8.28	7.23	2.74
AGTCAAAGGTCAGGACGAGGTAACGTAAAGCACG	7.52	5.96	0.926	4.9	1.48	6.17	8.88	7.95	4.99	7.2	3.25	5.65	0.687	0.49	4.08	4.9	0.639	5.78	2.25
ATCGGAAGGTCGAGGTGAGTATAGAGAAAGGGAA	2.07	1.65	-0.107	1.23	0.134	2.5	1.23	1.33	0.513	0.876	0.383	1.36	0.811	0.693	1.44	1.1	0.218	1.59	0.522
TTTCCAAGGTGAAAGGTCGTTGATGCACGCCTTG	3.56	3.59	0.323	2.79	0.0398	5.37	7.96	7.33	6.06	7.82	2.51	4.72	0.923	0.85	1.64	4.23	0.161	5.56	-0.0268
CCTACTGGGCCAAGGTCATTGCTCAGTCAAAGCA	3.09	3.01	0.828	2.83	-0.46	3.63	3.88	4.33	1.07	3.55	3.53	4.65	0.15	-1.36	1.17	3.36	0.887	3.01	-0.436
TAGCCTAGGTCAGATCGGGCCAGTCTACGCTATA	1.89	1.15	-0.542	0.223	-0.401	1.82	0.647	0.822	-0.388	0.205	0.403	1.41	-0.912	-0.787	-0.159	1.18	-0.895	1.05	-1.11
CGTCTAAGGTCAAGGTCAGTGAAAGAGACTCGAA	8.18	6.22	1.33	5.02	1.18	6.43	6.86	6.78	3.43	5.94	4.02	4.78	0.613	0.471	4.29	5.41	1.4	5.75	2.57
CCTACTGGGCCATTCAGAGGTCATTGATCATATG	2.92	4.32	6.45	3.73	0.365	3.82	2.59	3.24	0.818	2.26	4.59	4.4	0.046	0.818	2.59	4.8	2.3	4.59	0.867
CGTCCAAGGTCAACGCTAGGTCAGTGAAAGCATT	7.34	5.95	2.69	4.66	0.677	5.71	5.29	5.4	2.18	3.94	3.48	4.66	-0.0404	0.201	6.46	5.11	1.66	6.35	2.52
GCTGCTAGGTCAGGTTGGTCTGCTAACGGGTACG	1.17	0.795	-0.237	0.627	-0.557	1.4	0.225	0.854	-0.545	0.295	3.08	2.35	-0.411	-0.998	0.673	0.505	-0.437	0.971	0.182
CAAACTAGGTCACGAAAGGTCAACGTCGAATGAC	7.41	7.98	7.42	7.06	2.11	6.81	10.6	8.8	7.57	9.28	8.6	9.17	3.99	4.43	6.55	7.35	2.65	7.97	4.53
CGTCCAAGGGCAGCAGGTCAGTGAAAGCGACGTG	0.137	-0.0372	-0.847	-0.105	-1.37	0.938	0.305	0.501	-0.617	-0.019	0.8	0.701	-0.933	-1.17	0.592	0.274	-0.825	0.723	-0.64
CGTCCAAGGTCACAGGAGGTCAGTGAAGACAGAT	7.67	7.39	4.32	5.97	0.764	6	6.76	6.69	3.37	5.61	4.02	5.26	0.184	-0.411	4.98	6.88	3.92	6.48	2.32
CGAACTAGGTCAGAACAGGACATTGAAGGATGAT	1.42	1.55	0.178	0.649	-0.13	3.32	5.42	4.48	1.68	3.62	7.08	7.32	2.82	2.2	1.27	1.96	0.214	1.66	0.708
AGTCAAAGTTCACGAGGTAACGTAAGATTCAGCT	7.1	6.36	3.51	4.18	1.13	5.7	7.78	7.53	4.79	7.08	1.37	4.03	1.17	0.67	2.91	5.13	2.45	4.95	1.29

From the supplement of paper PMC6555819
